Screens: PubChem, several laboratories
Most compounds without a hit are left out; they make up all but 3.7% or so of the library.
BoNT-A LC inh2: blocks Botulinum neurotoxin A light chain protease; AID 588499; 0.17% of 360,000 active; inhibition, % at 10 µM; multiplex microsphere protease substrate cleavage, flow cytometry; also: plate controls were buffer without enzyme for full effect and enzyme alone for no effect
Anthrax LF inh2: blocks Bacillus anthracis lethal factor protease; P15917; multiplex microsphere protease cleavage assay, LF; inhibition, % at 10 µM; 0.12% of 360,000 active; AID 588501; also: plate controls were buffer without enzyme for full effect and enzyme alone for no effect
Target sequence (P15917 whole entry, looked up): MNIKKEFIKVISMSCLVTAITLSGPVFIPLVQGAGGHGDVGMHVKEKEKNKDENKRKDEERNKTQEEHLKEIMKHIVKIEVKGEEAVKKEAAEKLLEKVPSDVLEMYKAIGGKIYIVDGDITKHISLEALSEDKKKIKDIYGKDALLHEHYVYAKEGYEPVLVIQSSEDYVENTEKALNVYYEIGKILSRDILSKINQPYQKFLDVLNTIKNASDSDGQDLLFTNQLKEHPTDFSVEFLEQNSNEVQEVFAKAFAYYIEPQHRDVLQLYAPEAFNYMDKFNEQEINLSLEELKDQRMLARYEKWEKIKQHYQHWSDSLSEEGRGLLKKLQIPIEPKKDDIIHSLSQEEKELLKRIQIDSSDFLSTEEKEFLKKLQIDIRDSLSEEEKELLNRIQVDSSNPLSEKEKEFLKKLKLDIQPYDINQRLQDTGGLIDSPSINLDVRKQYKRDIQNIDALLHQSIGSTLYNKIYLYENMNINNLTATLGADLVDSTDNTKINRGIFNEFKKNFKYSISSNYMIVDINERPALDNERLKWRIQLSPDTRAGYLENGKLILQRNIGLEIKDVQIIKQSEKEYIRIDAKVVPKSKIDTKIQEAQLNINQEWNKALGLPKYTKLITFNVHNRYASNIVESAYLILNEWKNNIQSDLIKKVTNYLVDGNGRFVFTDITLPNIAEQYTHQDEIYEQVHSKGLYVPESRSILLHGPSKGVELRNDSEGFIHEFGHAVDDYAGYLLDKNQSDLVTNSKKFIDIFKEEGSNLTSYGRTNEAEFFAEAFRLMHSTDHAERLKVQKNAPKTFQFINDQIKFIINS
BoNT-F LC inh: BoNT F light chain protease inhibition | Multiplex microsphere protease cleavage assay, flow cytometry | inhibition, % at 10 µM | 0.22% of 360,000 active | AID 588497; in the data active = inhibition above about 35%, passing the limit was not always enough; inconclusive = no clear call, values can overlap the other calls; also: plate controls were buffer without enzyme for full effect and enzyme alone for no effect
BJeLR viability: kills HRASV12-expressing BJeLR cells; BJeLR (HRASV12) viability, CellTiter-Glo ATP luminescence, 48 h; AID 1554; 0.17% of 300,000 active; inhibition, % (concentration not given with the values); in the data active = inhibition above about 50%; inconclusive = no clear call, values can overlap the other calls
BH1578 lux ind: quorum light induction in luxS cqsA deficient V. cholerae. V. cholerae BH1578 lux reporter, luminescence, 6 h. activation, % at 18.7 µM. 0.16% of 350,000 active. AID 588436; in the data active = activation mostly above about 9.7%, no sharp cut-off; inconclusive = no clear call, values can overlap the other calls; inactive = mostly below about 3.7%
Autofluor counter: counter-screen for toxin protease inhibitors: compound fluorescence | 3.1% of 360,000 active | fluorescence intensity (no concentration beside the values) | compound autofluorescence counterscreen, microsphere flow cytometry; hits give high values; in the data active = fluorescence intensity above about 16000; inconclusive = no clear call, values can overlap the other calls
* marks the source's active call; other numbers are inactive results; i = inactive; ? = inconclusive; / = no result shown. Rule as the data show it, unless noted: active = inhibition above about 30%; inconclusive = no clear call, values can overlap the other calls; inactive = below that.

SMILES | BoNT-A LC inh2 | Anthrax LF inh2 | BoNT-F LC inh | BJeLR viability | BH1578 lux ind | Autofluor counter
CSc1nc(C)cc(OCCO)n1 | 0 | 0 | -19 | 8 | 0 | 4964
COCCn1c(N)c(Sc2ccccc2)c(=O)[nH]c1=O | -1 | 3 | -2 | -2 | i | 3979
COc1ccc(N(CC(=O)N2CCN(c3ccccc3)CC2)S(=O)(=O)c2ccccc2)cc1 | 0 | -9 | 2 | / | 0 | 3767
Cn1cc([C@@H]2C[C@H]3CN(Cc4cccc(Cl)c4)C(=O)[C@]34CCCN24)c2ccccc21 | 10 | 4 | -20 | 3 | / | 17603*
Cc1cccc(N(CC(=O)Nc2ccccc2F)S(C)(=O)=O)c1 | / | / | / | -1 | 0 | /
CC(=O)NCc1c(Cl)cccc1-n1cccc1 | ? | ? | -2 | 11 | 0 | ?
Cc1cccc(C(=O)Nc2cccnc2Cl)c1 | 66* | -25 | -160 | 6 | 0 | 2572
Cc1nc(-n2cc(F)c(=O)[nH]c2=O)c2nc(C)oc2n1 | -2 | -4 | -4 | 4 | i | 17089*
COCCN1C(=O)CCC1(C)c1nnnn1Cc1ccccc1 (stereo not given) | 0 | 7 | -1 | / | / | 5713
COc1ccc(-c2cc3nc(C)cc(N)n3n2)cc1 | -1 | -5 | 13 | 51* | 0 | 4126
NNc1nc(-c2ccccc2)cc(-c2ccccc2O)n1 | ? | -4 | -3 | 20 | i | 22292*
CC1(C(=O)Nc2cccc(NS(C)(=O)=O)c2)CCN1Cc1ccccc1OC(F)F (stereo not given) | 0 | -5 | 0 | / | -1 | 3664
O=C(N1CCOCC1)C12CC3CC(C1)CC(C(=O)N1CCOCC1)(C3)C2 | 0 | 0 | -4 | 1 | 5.6* | 8884
CCOC(=O)C1=C(N)Oc2cc(C)oc(=O)c2C12C(=O)N1c3c(cccc32)C(C)=CC1(C)C (stereo not given) | 3 | -8 | 2 | 8 | 3 | 21518*
COc1cccc2c1C(=O)c1c(O)c3c(c(O)c1C2=O)C[C@](O)(C(C)=O)C[C@H]3O[C@@H]1C[C@@H](N)[C@@H](O)[C@@H](C)O1 | 3 | -8 | -20 | 68* | i | 4273
Cc1ccc(-c2nnn(CC(=O)N(c3ccc(F)cc3)C(C(=O)NC(C)(C)C)c3ccco3)n2)o1 (stereo not given) | 0 | -2 | ? | 3 | -2 | 2574
CCC(=O)Oc1ccc2c(=O)c(-c3ccc4ccccc4n3)c(CC)oc2c1C | 0 | 1 | -4 | -10 | 0 | 2582
C=CCn1c(SCc2ccccc2C#N)nnc1-c1ccccc1O | 2 | 0 | 6 | 5 | -3 | 21434*
CNC(=O)C[C@H]1C(=O)N(c2ccc(Br)cc2)C[C@@H]1C | 0 | -2 | 5 | / | 0 | 3573
Nc1nnc(-c2ccc(F)cc2)s1 | 0 | 3 | -9 | -7 | i | 8383
Cc1ccc(OCC(=O)N2N=C(C(F)(F)F)CC2(O)C(C)(C)C)cc1C (stereo not given) | 2 | -7 | -1 | 27 | i | 19845*
COC(=O)CC1SC(=O)NC1=Nc1ccccc1 (stereo not given) | 1 | 1 | 0 | 4 | i | 23324*
Cc1cc(NC(=O)CSc2nc(C3CC3)nc3sc4c(c23)CCC(C)C4)no1 (stereo not given) | / | / | / | -5 | / | /
CCCCNC(=O)c1cc2c(=O)n3cccc(C)c3nc2n(Cc2ccncc2)c1=N | -4 | 0 | -4 | 7 | 0 | 24016*
Cc1ccc2[nH]c(=O)c(CN(CCO)C(=O)N(C)C)cc2c1 | -6 | -2 | -8 | -3 | i | 17576*
SMILES | BoNT-A LC inh2 | Anthrax LF inh2 | BoNT-F LC inh | BJeLR viability | BH1578 lux ind | Autofluor counter
Cc1nn2c(-c3ccc(Cl)cc3)nnc2s1 | 0 | -2 | -2 | 0 | i | 23339*
Cc1cccc(N(C(=O)CS(=O)CC(=O)Nc2ccc3c(c2)OCO3)C(C)C(=O)NC2CCCC2)c1C (stereo not given) | -1 | -8 | -5 | -13 | 0 | 4363
O=C(CCN1C(=O)/C(=C/C=C/c2ccccc2)SC1=S)Nc1nc2ccccc2s1 | 56* | 28 | 20 | -3 | 0 | 2563
CC1CN(C2CCN(C(=O)c3ccccc3)CC2)CC(C)O1 (stereo not given) | 0 | -2 | 1 | 2 | 3 | 16799*
COc1ccc(CCN(C)Cc2c(F)cccc2F)cc1OC | ? | -2 | -2 | -4 | 0 | 23473*
CC1(C(=O)NS(=O)(=O)c2ccc(Br)cc2)CCN1C(=O)c1cccc(F)c1 (stereo not given) | 0 | -1 | -4 | / | i | 3506
Cc1ccccc1N1CCN(Cc2c(C#N)c3ccccc3n2C)CC1 | -4 | -1 | -6 | 6 | 0 | 23866*
O=C(Nc1ccc(Cl)cc1)Nc1ccccc1C(=O)O | -1 | 4 | -6 | 7 | 0 | 3621
O=C(NCc1cccnc1)c1ccc(NC(=O)c2ccc(Br)cc2)cc1 | 0 | -2 | 5 | 78* | 0 | 4415
CCCN1C(=O)c2ccc(C(=O)NCc3ccco3)cc2C1=O | ? | -3 | 1 | 1 | 1 | 23188*
O=C1c2ccccc2C(=O)N1c1ccc(S(=O)(=O)N2CCCCC2)cc1 | 1 | -18 | ? | 4 | -1 | 3787
CCOc1ccc(N2CC(C(=O)Nc3ccc(S(=O)(=O)N4CCOCC4)cc3)CC2=O)cc1 (stereo not given) | ? | 1 | -1 | -12 | 1 | 23130*
COc1ccc(-c2nnc(SC(C)C(=O)Nc3nccs3)n2Cc2ccccc2)cc1OC (stereo not given) | 0 | -8 | -6 | -10 | i | 20588*
CCCCNC(=O)c1ccc2nc(CC)c(N(C)Cc3cccs3)n2c1 | 0 | -1 | -2 | / | i | 4028
O=C(NCc1ccccc1)C1c2ccccc2OCC(=O)N1CCc1c[nH]c2ccccc12 (stereo not given) | -1 | -8 | 2 | / | / | 5734
COc1ccc(NC(=O)c2ccccc2O)c(OC)c1 | 5 | -10 | 5 | -6 | 0 | 18765*
CC1=C(CC(=O)c2ccccc2)C(=O)c2ccccc2C1=O | ? | -2 | 7 | 0 | -3 | 18823*
CC(C)(C)n1nnnc1C(CCc1ccccc1)N1CCN(C/C=C/c2ccccc2)CC1 (stereo not given) | 0 | 10 | -2 | / | / | 4568
CC(=O)c1cc2c(cc1NC(=O)CN1CCCCCCC1)OCO2 | 1 | -1 | -7 | -8 | i | 3921
CC1(C(=O)Nc2cnc3ccccc3c2)CCN1Cc1ccccc1Cl (stereo not given) | 0 | 2 | -2 | / | i | 4033
COc1cc(C(=O)N(Cc2ccc(F)cc2)C2CCS(=O)(=O)C2)cc(OC)c1OC (stereo not given) | -2 | 2 | -2 | -6 | 4 | 17106*
COc1ccc(CN(C)c2ncnc(N)n2)cc1 | 0 | 1 | -4 | -2 | 17* | 2617
CN1CCN(c2ncnc3c2ncn3[C@H]2CN(Cc3ccc(Cl)cc3)C[C@@H](CO)O2)CC1 | 0 | -1 | -1 | / | 1 | 3089
